Assay results as given in publication PMC11006913.
Where a chain is given by its changes, count along the chain named.

How the values were obtained:
Experiment in all cases: PBM; 200 nM protein, PBS
Settings in all cases: dsDNA, one strand shown
HOXC9 [1] = target: HOXC9 (Homo sapiens, UniProt P31274 178-260, K195R)
PRRX1 = PRRX1 (Homo sapiens, UniProt P54821 80-166, F113S)
ALX4 = ALX4 (Homo sapiens, UniProt Q9H161 200-286, Q225E)
HOXC10 [2] = target: HOXC10 (Homo sapiens, UniProt Q9NYD6 254-340, K271E)
Chain of HOXC10 (Homo sapiens, UniProt Q9NYD6 254-340, K271E) (Q9NYD6 254-340 K271E): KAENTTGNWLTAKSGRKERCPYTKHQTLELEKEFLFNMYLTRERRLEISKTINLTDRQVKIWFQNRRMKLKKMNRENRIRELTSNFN

ALX3 [3] = target: ALX3 (Homo sapiens, UniProt O95076 139-225, L168Q)
Chain of ALX3 (Homo sapiens, UniProt O95076 139-225, L168Q) (O95076 139-225 L168Q): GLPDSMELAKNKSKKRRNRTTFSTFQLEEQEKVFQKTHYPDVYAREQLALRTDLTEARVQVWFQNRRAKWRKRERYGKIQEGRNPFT

ALX3 [4] = target: ALX3 (Homo sapiens, UniProt O95076 139-225, L168V)
Chain of ALX3 (Homo sapiens, UniProt O95076 139-225, L168V) (O95076 139-225 L168V): as the sequence (O95076 139-225 L168Q) above, with Q30V counted along it

HOXA4 [5] = target: HOXA4 (Homo sapiens, UniProt Q00056 201-287, W262R)
Chain of HOXA4 (Homo sapiens, UniProt Q00056 201-287, W262R) (Q00056 201-287 W262R): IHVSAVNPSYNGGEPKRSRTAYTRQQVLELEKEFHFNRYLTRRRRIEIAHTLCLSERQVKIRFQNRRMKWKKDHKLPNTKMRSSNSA

HOXA4 [6] = target: HOXA4 (Homo sapiens, UniProt Q00056 201-287)
Chain of HOXA4 (Homo sapiens, UniProt Q00056 201-287) (Q00056 201-287): as the sequence (Q00056 201-287 W262R) above, with R62W counted along it

HOXC10 [7] = target: HOXC10 (Homo sapiens, UniProt Q9NYD6 254-340)
Chain of HOXC10 (Homo sapiens, UniProt Q9NYD6 254-340) (Q9NYD6 254-340): as the sequence (Q9NYD6 254-340 K271E) above, with E18K counted along it

HOXC9 [8] = target: HOXC9 (Homo sapiens, UniProt P31274 178-260)
Chain of HOXC9 (Homo sapiens, UniProt P31274 178-260) (P31274 178-260): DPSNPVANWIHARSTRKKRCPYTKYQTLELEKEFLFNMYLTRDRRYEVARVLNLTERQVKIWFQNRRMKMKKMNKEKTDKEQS

HOXC9 [9] = target: HOXC9 (Homo sapiens, UniProt P31274 178-260, R193K)
Chain of HOXC9 (Homo sapiens, UniProt P31274 178-260, R193K) (P31274 178-260 R193K): as the sequence (P31274 178-260) above, with R16K counted along it

HOXC9 [10] = target: HOXC9 (Homo sapiens, UniProt P31274 178-260, R222W)
Chain of HOXC9 (Homo sapiens, UniProt P31274 178-260, R222W) (P31274 178-260 R222W): as the sequence (P31274 178-260) above, with R45W counted along it

PAX4 [11] = target: T1, PAX4 (Homo sapiens, UniProt O43316 9-242, R200K)
T1 sequence: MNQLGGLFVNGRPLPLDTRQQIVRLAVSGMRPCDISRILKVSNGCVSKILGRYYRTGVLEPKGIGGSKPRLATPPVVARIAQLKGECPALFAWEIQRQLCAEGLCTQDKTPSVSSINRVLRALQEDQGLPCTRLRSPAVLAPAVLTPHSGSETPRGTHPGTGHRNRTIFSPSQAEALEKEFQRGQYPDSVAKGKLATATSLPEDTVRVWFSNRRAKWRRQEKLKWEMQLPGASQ

PAX4 [12] = target: T2, PAX4 (Homo sapiens, UniProt O43316 9-242)
T2 sequence: T1 sequence with K192R

PAX4 [13] = target: T3, PAX4 (Homo sapiens, UniProt O43316 9-242, R200Q)
T3 sequence: T1 sequence with K192Q

PAX4 [14] = target: T4, PAX4 (Homo sapiens, UniProt O43316 9-242, F177V)
T4 sequence: T1 sequence with F169V, K192R

PAX4 [15] = target: T5, PAX4 (Homo sapiens, UniProt O43316 9-242, F177Y)
T5 sequence: T1 sequence with F169Y, K192R

PAX4 [16] = target: T6, PAX4 (Homo sapiens, UniProt O43316 9-242, R227W)
T6 sequence: T1 sequence with K192R, R219W

HOXB6 [17] = target: HOXB6 (Homo sapiens, UniProt P17509 132-218, K202E)
Chain of HOXB6 (Homo sapiens, UniProt P17509 132-218, K202E) (P17509 132-218 K202E): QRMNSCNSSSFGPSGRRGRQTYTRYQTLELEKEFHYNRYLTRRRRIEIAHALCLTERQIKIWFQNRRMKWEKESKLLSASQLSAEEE

ALX3 [18] = target: ALX3 (Homo sapiens, UniProt O95076 139-225, N203Q)
Chain of ALX3 (Homo sapiens, UniProt O95076 139-225, N203Q) (O95076 139-225 N203Q): as the sequence (O95076 139-225 L168Q) above, with Q30L, N65Q counted along it

ALX3 [19] = target: ALX3 (Homo sapiens, UniProt O95076 139-225)
Chain of ALX3 (Homo sapiens, UniProt O95076 139-225) (O95076 139-225): as the sequence (O95076 139-225 L168Q) above, with Q30L counted along it

ALX3 [20] = target: ALX3 (Homo sapiens, UniProt O95076 139-225, N203S)
Chain of ALX3 (Homo sapiens, UniProt O95076 139-225, N203S) (O95076 139-225 N203S): as the sequence (O95076 139-225 L168Q) above, with Q30L, N65S counted along it

HOXB6 [21] = target: HOXB6 (Homo sapiens, UniProt P17509 132-218)
Chain of HOXB6 (Homo sapiens, UniProt P17509 132-218) (P17509 132-218): as the sequence (P17509 132-218 K202E) above, with E71K counted along it

HOXA4 [22] = target: HOXA4 (Homo sapiens, UniProt Q00056 201-287, W262F)
Chain of HOXA4 (Homo sapiens, UniProt Q00056 201-287, W262F) (Q00056 201-287 W262F): as the sequence (Q00056 201-287 W262R) above, with R62F counted along it

MSX2 [23] = target: MSX2 (Homo sapiens, UniProt P35548 130-214, R199I)
Chain of MSX2 (Homo sapiens, UniProt P35548 130-214, R199I) (P35548 130-214 R199I): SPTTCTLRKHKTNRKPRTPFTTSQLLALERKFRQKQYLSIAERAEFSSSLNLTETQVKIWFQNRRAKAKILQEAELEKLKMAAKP

HOXD13 [24] = target: HOXD13 (Homo sapiens, UniProt P35453 263-343, T313R)
Chain of HOXD13 (Homo sapiens, UniProt P35453 263-343, T313R) (P35453 263-343 T313R): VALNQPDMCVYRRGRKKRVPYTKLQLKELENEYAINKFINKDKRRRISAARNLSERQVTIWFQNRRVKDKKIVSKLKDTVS

HOXD13 [25] = target: HOXD13 (Homo sapiens, UniProt P35453 263-343)
Chain of HOXD13 (Homo sapiens, UniProt P35453 263-343) (P35453 263-343): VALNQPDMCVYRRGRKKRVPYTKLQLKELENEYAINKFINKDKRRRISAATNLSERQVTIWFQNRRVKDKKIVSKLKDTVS

MSX2 [26] = target: MSX2 (Homo sapiens, UniProt P35548 130-214)
Chain of MSX2 (Homo sapiens, UniProt P35548 130-214) (P35548 130-214): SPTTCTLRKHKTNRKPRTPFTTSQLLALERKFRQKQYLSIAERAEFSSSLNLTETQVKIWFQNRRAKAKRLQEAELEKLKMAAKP

HOXD13 [27] = target: HOXD13 (Homo sapiens, UniProt P35453 263-343, T313A)
Chain of HOXD13 (Homo sapiens, UniProt P35453 263-343, T313A) (P35453 263-343 T313A): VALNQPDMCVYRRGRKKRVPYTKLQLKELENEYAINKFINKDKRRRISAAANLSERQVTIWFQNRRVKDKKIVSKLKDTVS

MSX2 [28] = target: MSX2 (Homo sapiens, UniProt P35548 130-214, F161Y)
Chain of MSX2 (Homo sapiens, UniProt P35548 130-214, F161Y) (P35548 130-214 F161Y): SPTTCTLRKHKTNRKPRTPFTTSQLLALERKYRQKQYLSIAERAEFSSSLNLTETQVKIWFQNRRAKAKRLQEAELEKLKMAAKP

NKX2-6 [29] = target: T7, NKX2-6 (Homo sapiens, UniProt A6NCS4 118-204)
T7 sequence: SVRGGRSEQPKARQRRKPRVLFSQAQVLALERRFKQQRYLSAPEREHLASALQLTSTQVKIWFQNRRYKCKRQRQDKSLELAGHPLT

NKX2-6 [30] = target: T8, NKX2-6 (Homo sapiens, UniProt A6NCS4 118-204, F151L)
T8 sequence: T7 sequence with F34L

Chain of HOXC9 (Homo sapiens, UniProt P31274 178-260, K195R) (P31274 178-260 K195R): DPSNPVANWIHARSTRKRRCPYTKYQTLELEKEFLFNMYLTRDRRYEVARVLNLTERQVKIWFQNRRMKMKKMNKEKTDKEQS
Chain of ALX4 (Q9H161 200-286 Q225E): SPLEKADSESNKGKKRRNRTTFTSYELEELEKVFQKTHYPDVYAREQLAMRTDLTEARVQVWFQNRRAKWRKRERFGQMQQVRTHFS
Chain of PRRX1 (P54821 80-166 F113S): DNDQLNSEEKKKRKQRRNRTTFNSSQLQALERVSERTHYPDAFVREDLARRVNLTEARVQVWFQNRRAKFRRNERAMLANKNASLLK

AATTAAAA
binding signal (HOXC9 [1]): 12.5 upbm affinity estimate (log intensity, higher = more binding, comparable within an allelic series)
binding signal (PRRX1): 11.2 upbm affinity estimate (log intensity, higher = more binding, comparable within an allelic series)
binding signal (ALX4): 12.8 upbm affinity estimate (log intensity, higher = more binding, comparable within an allelic series)
binding signal (HOXC10 [2]): 11.8 upbm affinity estimate (log intensity, higher = more binding, comparable within an allelic series)
binding signal (ALX3 [3]): 10.3 upbm affinity estimate (log intensity, higher = more binding, comparable within an allelic series)
binding signal (ALX3 [4]): 9.86 upbm affinity estimate (log intensity, higher = more binding, comparable within an allelic series)

TAAAATTA
binding signal (HOXA4 [5]): 10.3 upbm affinity estimate (log intensity, higher = more binding, comparable within an allelic series)
binding signal (HOXA4 [6]): 12.2 upbm affinity estimate (log intensity, higher = more binding, comparable within an allelic series)

GTAAATAC
binding signal (HOXA4 [5]): 10.3 upbm affinity estimate (log intensity, higher = more binding, comparable within an allelic series)
binding signal (HOXA4 [6]): 11.3 upbm affinity estimate (log intensity, higher = more binding, comparable within an allelic series)

CTCGCGAG
binding signal (HOXC9 [1]): 9.76 upbm affinity estimate (log intensity, higher = more binding, comparable within an allelic series)
binding signal (HOXC10 [7]): 10 upbm affinity estimate (log intensity, higher = more binding, comparable within an allelic series)
binding signal (HOXC9 [8]): 9.82 upbm affinity estimate (log intensity, higher = more binding, comparable within an allelic series)
binding signal (HOXC9 [9]): 9.78 upbm affinity estimate (log intensity, higher = more binding, comparable within an allelic series)
binding signal (HOXC10 [2]): 10.1 upbm affinity estimate (log intensity, higher = more binding, comparable within an allelic series)
binding signal (HOXC9 [10]): 9.89 upbm affinity estimate (log intensity, higher = more binding, comparable within an allelic series)

ACCGCCCG
binding signal (HOXC9 [1]): 9.62 upbm affinity estimate (log intensity, higher = more binding, comparable within an allelic series)
binding signal (PAX4 [11]): 9.22 upbm affinity estimate (log intensity, higher = more binding, comparable within an allelic series)
binding signal (PAX4 [12]): 9.09 upbm affinity estimate (log intensity, higher = more binding, comparable within an allelic series)
binding signal (HOXC9 [8]): 9.79 upbm affinity estimate (log intensity, higher = more binding, comparable within an allelic series)
binding signal (PAX4 [13]): 9.24 upbm affinity estimate (log intensity, higher = more binding, comparable within an allelic series)
binding signal (HOXC9 [9]): 9.6 upbm affinity estimate (log intensity, higher = more binding, comparable within an allelic series)
binding signal (PAX4 [14]): 9.1 upbm affinity estimate (log intensity, higher = more binding, comparable within an allelic series)
binding signal (PAX4 [15]): 9.01 upbm affinity estimate (log intensity, higher = more binding, comparable within an allelic series)
binding signal (HOXC9 [10]): 9.71 upbm affinity estimate (log intensity, higher = more binding, comparable within an allelic series)
binding signal (PAX4 [16]): 9.19 upbm affinity estimate (log intensity, higher = more binding, comparable within an allelic series)

TAAGATGA
binding signal (HOXC9 [1]): 10.9 upbm affinity estimate (log intensity, higher = more binding, comparable within an allelic series)
binding signal (HOXB6 [17]): 9.54 upbm affinity estimate (log intensity, higher = more binding, comparable within an allelic series)
binding signal (HOXC9 [8]): 10.7 upbm affinity estimate (log intensity, higher = more binding, comparable within an allelic series)
binding signal (ALX3 [18]): 8.17 upbm affinity estimate (log intensity, higher = more binding, comparable within an allelic series)
binding signal (HOXC9 [9]): 10.9 upbm affinity estimate (log intensity, higher = more binding, comparable within an allelic series)
binding signal (ALX3 [19]): 9.17 upbm affinity estimate (log intensity, higher = more binding, comparable within an allelic series)
binding signal (HOXC9 [10]): 10.2 upbm affinity estimate (log intensity, higher = more binding, comparable within an allelic series)
binding signal (ALX3 [20]): 8.25 upbm affinity estimate (log intensity, higher = more binding, comparable within an allelic series)
binding signal (HOXB6 [21]): 10.1 upbm affinity estimate (log intensity, higher = more binding, comparable within an allelic series)

ATGACAGC
binding signal (HOXA4 [5]): 10.2 upbm affinity estimate (log intensity, higher = more binding, comparable within an allelic series)
binding signal (HOXA4 [6]): 11.3 upbm affinity estimate (log intensity, higher = more binding, comparable within an allelic series)
binding signal (HOXA4 [22]): 10.5 upbm affinity estimate (log intensity, higher = more binding, comparable within an allelic series)

GTTCTTAA
binding signal (HOXA4 [5]): 10.3 upbm affinity estimate (log intensity, higher = more binding, comparable within an allelic series)
binding signal (HOXA4 [6]): 11.4 upbm affinity estimate (log intensity, higher = more binding, comparable within an allelic series)
binding signal (HOXA4 [22]): 10.5 upbm affinity estimate (log intensity, higher = more binding, comparable within an allelic series)

CTATAGAA
binding signal (HOXC9 [1]): 11.1 upbm affinity estimate (log intensity, higher = more binding, comparable within an allelic series)
binding signal (HOXC9 [8]): 11 upbm affinity estimate (log intensity, higher = more binding, comparable within an allelic series)
binding signal (HOXC9 [9]): 11.1 upbm affinity estimate (log intensity, higher = more binding, comparable within an allelic series)

TCGGGCCA
binding signal (HOXC9 [1]): 9.7 upbm affinity estimate (log intensity, higher = more binding, comparable within an allelic series)
binding signal (HOXC9 [8]): 9.78 upbm affinity estimate (log intensity, higher = more binding, comparable within an allelic series)
binding signal (MSX2 [23]): 9.6 upbm affinity estimate (log intensity, higher = more binding, comparable within an allelic series)
binding signal (HOXD13 [24]): 9.55 upbm affinity estimate (log intensity, higher = more binding, comparable within an allelic series)
binding signal (HOXC9 [9]): 9.72 upbm affinity estimate (log intensity, higher = more binding, comparable within an allelic series)
binding signal (HOXD13 [25]): 9.44 upbm affinity estimate (log intensity, higher = more binding, comparable within an allelic series)
binding signal (MSX2 [26]): 9.63 upbm affinity estimate (log intensity, higher = more binding, comparable within an allelic series)
binding signal (HOXD13 [27]): 9.66 upbm affinity estimate (log intensity, higher = more binding, comparable within an allelic series)
binding signal (HOXC9 [10]): 9.7 upbm affinity estimate (log intensity, higher = more binding, comparable within an allelic series)
binding signal (MSX2 [28]): 9.51 upbm affinity estimate (log intensity, higher = more binding, comparable within an allelic series)

CCTCTCCA
binding signal (HOXC9 [1]): 9.58 upbm affinity estimate (log intensity, higher = more binding, comparable within an allelic series)
binding signal (HOXC9 [8]): 9.63 upbm affinity estimate (log intensity, higher = more binding, comparable within an allelic series)
binding signal (NKX2-6 [29]): 11.5 upbm affinity estimate (log intensity, higher = more binding, comparable within an allelic series)
binding signal (HOXC9 [9]): 9.69 upbm affinity estimate (log intensity, higher = more binding, comparable within an allelic series)
binding signal (NKX2-6 [30]): 9.51 upbm affinity estimate (log intensity, higher = more binding, comparable within an allelic series)
binding signal (HOXC9 [10]): 9.7 upbm affinity estimate (log intensity, higher = more binding, comparable within an allelic series)

CGGGCCAG
binding signal (HOXC9 [1]): 9.64 upbm affinity estimate (log intensity, higher = more binding, comparable within an allelic series)
binding signal (HOXC9 [8]): 9.85 upbm affinity estimate (log intensity, higher = more binding, comparable within an allelic series)
binding signal (MSX2 [23]): 9.53 upbm affinity estimate (log intensity, higher = more binding, comparable within an allelic series)
binding signal (HOXC9 [9]): 9.73 upbm affinity estimate (log intensity, higher = more binding, comparable within an allelic series)
binding signal (MSX2 [26]): 9.56 upbm affinity estimate (log intensity, higher = more binding, comparable within an allelic series)
binding signal (HOXC9 [10]): 9.77 upbm affinity estimate (log intensity, higher = more binding, comparable within an allelic series)
binding signal (MSX2 [28]): 9.66 upbm affinity estimate (log intensity, higher = more binding, comparable within an allelic series)

CTGCCTCC
binding signal (HOXC9 [1]): 9.62 upbm affinity estimate (log intensity, higher = more binding, comparable within an allelic series)
binding signal (HOXC9 [8]): 9.69 upbm affinity estimate (log intensity, higher = more binding, comparable within an allelic series)
binding signal (HOXD13 [24]): 9.53 upbm affinity estimate (log intensity, higher = more binding, comparable within an allelic series)
binding signal (HOXC9 [9]): 9.67 upbm affinity estimate (log intensity, higher = more binding, comparable within an allelic series)
binding signal (HOXD13 [25]): 9.62 upbm affinity estimate (log intensity, higher = more binding, comparable within an allelic series)
binding signal (HOXD13 [27]): 9.56 upbm affinity estimate (log intensity, higher = more binding, comparable within an allelic series)
binding signal (HOXC9 [10]): 9.6 upbm affinity estimate (log intensity, higher = more binding, comparable within an allelic series)
